The list is not random: actives were taken first. Their share in the collection is about 17%.
DT40 TDP1 no CPT: qHTS for Inhibitors of human tyrosyl-DNA phosphodiesterase 1 (TDP1): qHTS in cells in absence of CPT | 420,000 tested, 15% active | DT40 Tdp1-/- hTDP1 cells, no CPT, ATP luminescence, 48 h | AID 686978, 2013 | Potency, µM (series often up to 46.2 µM), for inactives: at the highest dose activity change, negative = growth inhibition, most hits filed as inhibitors; further: on the % scale 0 is the no-effect control and ±100 the full control effect; nearly all actives have a fitted effect of over 55% in size
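Chicken DT40 Tdp1-/- cells stably complemented with human TDP1 were seeded at 400 cells/well with DMSO in place of 20 nM camptothecin. After compound pinning, cells grew at least 48 hr at 37 °C; viability read by CellTiter-Glo luminescence.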
S2 tox: cell viability loss in ATXN counter-screen. 400,000 tested, 0.49% active. Potency, µM (series often up to 56.7 µM), actives largely listed as cytotoxic. S2 cells (HEK-293 line with an ATXN2-luciferase reporter) viability, CellTiter-Fluor protease fluorescence, 24 h; further: nearly all actives have a fitted effect of over 40% in size
TDP1 cell CPT: growth inhibition of DT40 Tdp1-/-;hTDP1 cells with camptothecin (screen for TDP1 inhibitors); Potency, µM (doses to about 46.2 µM), without a hit: at the top dose activity change, negative = growth inhibition, most hits filed as inhibitors; chicken DT40 Tdp1-/-;hTDP1 cells + 20 nM CPT, ATP luminescence, 48 h; AID 686979; 420,000 tested, 12% active; further: on the % scale 0 is the no-effect control and ±100 the full control effect; nearly all actives have a fitted effect of over 55% in size
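Chicken DT40 Tdp1-/- cells complemented with human TDP1, 400 cells/well, exposed to compounds plus 20 nM camptothecin for at least 48 h at 37 C; viability read as ATP content by CellTiter-Glo luminescence.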
HepG2 tox: HepG2 cytotoxicity, counter-screen for TGF-b inhibitors; HepG2 CAGA-GFP viability, ATP luminescence, 18 h; Potency, µM (series often up to 46.1 µM), inactives show top-dose activity change, negative = cytotoxicity, hits mostly cytotoxic; 410,000 tested, 0.76% active
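HepG2 CAGA-GFP cells (1000/well, DMEM with 1% FBS) received compound, then TGF-beta at 500 pg/mL final, and were incubated 18 hours at 37 degrees C. Viability was read by CellTiter-Glo luminescence. Media-only wells were set as complete cell-killing and DMSO as no toxicity.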
TGFb SMAD3 inh: blocks TGF-b signaling. HepG2 CAGA-GFP TGF-b/SMAD3 reporter, GFP fluorescence, 18 h; TGF-beta stimulated, 500 pg/mL final. AID 588855. Potency, µM (series often up to 46.1 µM), without a hit: at the top dose activity, negative = inhibition, actives largely listed as inhibitors. 410,000 tested, 1.2% active; further: on the % scale 0 is the no-effect control and ±100 the full control effect; nearly all actives have a fitted effect of over 65% in size
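Per well, imaged GFP fluorescence of HEPG2 CAGA-GFP cells gives the signal; cells get compound, then TGF-beta (500 pg/mL final), 18 h at 37 degrees C; %Activity versus -TGF-beta and +DMSO controls.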
ATXN2 expr inh: ATXN2 expression inhibition; HEK-293 ATXN2-luciferase reporter, luminescence, 24 h; Potency, µM (series often up to 57 µM), without a hit: top-dose activity change, negative = inhibition, actives largely listed as inhibitors; 360,000 tested, 0.72% active; AID 1745845; further: on the % scale 0 is the no-effect control and ±100 the full control effect; nearly all actives have a fitted effect of over 55% in size
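ATXN2-luciferase reporter cells (luciferase flanked by upstream and downstream ATXN2 gene portions) were treated 24 h at 37 °C with compounds at up to 57 uM. SteadyGlo luminescence gave expression; GF-AFC fluorescence gave viability.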
An asterisk follows results filed as active; i = inactive; u = inconclusive; x = not tested or not shown; ! = a repeat was not active. The call rests on the fitted dose curve; in most records, active means well fitted curve in the direction sought with a large enough effect; inconclusive means small, poorly fitted or top-dose-only effect, or another doubt; inactive means no such curve, though single readings can be large; an effect the other way counts as inactive or inconclusive. Potency means the concentration at half of the fitted maximal effect.

SMILES | DT40 TDP1 no CPT | S2 tox | TDP1 cell CPT | HepG2 tox | TGFb SMAD3 inh | ATXN2 expr inh
Fc1ccc(-[n+]2nc(Nc3ccccc3)sc2-c2c(Cl)cccc2Cl)cc1 | u | x | 18µM* | 11µM* | u | u
CC1=C(C(=O)N(C(C)C)C(C)C)CC(CC(=O)NCCN2CCOCC2)C(=O)N1CCCN1CCCC1=O (configuration not stated) | 6% | i | 12% | -16% | 1% | 3%
OCc1c[nH]c2ccccc12 | 39µM*! | u | 17µM*! | -31% | -17% | 3%
O=C(NCCc1ccccn1)c1cncc(Br)c1 | -22% | i | 6% | -2% | 0% | 12%
COc1ccc(Cn2nnc3c(=O)[nH]c(C4CCCN(C(=O)c5ccc(C)cc5)C4)nc32)cc1 (configuration not stated) | u | u | u | -2% | -1% | 2%
Cc1ccc(C=Nc2ccccc2C(N)=O)cc1 | 3.2µM* | u | 2.8µM* | -14% | 3% | 37%
O=C(O/N=C\c1ccc(N2CCCCC2)c([N+](=O)[O-])c1)c1cccc(Cl)c1 | u | i | -9% | -3% | 2% | 6%
Cc1cc(N)n(-c2ccc(S(=O)(=O)c3ccc(C(C)C)cc3)cc2)n1 | u | i | 8% | -1% | 11% | -4%
O=C(O)c1ccccc1C(c1ccccc1)c1ccccc1O (configuration not stated) | u | i | -8% | 4% | -3% | 1%
CC(NC(=O)c1ccccc1F)C12CC3CC(CC(C3)C1)C2 (configuration not stated) | u | i | 21µM* | -17% | u | 0%
Cc1cccc(CNC(=O)c2ccc3c(c2)N(C)C(=O)C2CCCCN32)c1 (configuration not stated) | u | i | 13µM* | -26% | 32% | 237%
COc1ccccc1-c1sc2ccccc2c1-c1ccc(OCCN2CCOCC2)cc1 | 13µM* | i | u | -8% | 0% | -16%
Cc1nc(N)sc1C(=O)Nc1ccccc1 | u | i | u | -27% | 7% | 30%
CCOc1ccccc1NC(=S)NCCCn1ccnc1 | 1% | u | 0% | 3% | -2% | -3%
COc1cccc(C(=O)NCC(c2ccc(N(C)C)cc2)N2CCCC2)c1OC (configuration not stated) | u | x | 12µM* | -15% | -2% | x
CC(/C=N/NC(=O)CSc1ccccn1)=C\c1ccc(C(C)C)cc1 | 10µM* | i | u | -33% | 0% | 38%
Fc1ccc(-c2nc(-c3c[nH]c4ccccc34)cs2)cc1 | -17% | x | -30% | -19% | -8% | x
CCC(Oc1ccccc1F)C(=O)Nc1c(C(=O)c2ccccc2)oc2ccccc12 (configuration not stated) | u | x | -22% | -12% | -11% | x
CN(CC(=O)Nc1ccc(F)cc1)C(=O)CN1C(=O)NC2(CCCC2)C1=O | u | i | -2% | -17% | -1% | -6%
CCOc1ccc(C(=O)NCC(c2ccc3c(c2)OCO3)N2CCN(c3ccccc3F)CC2)cc1 (configuration not stated) | 21µM* | u | 16µM* | -20% | u | -19%
Cc1ccc(C)c(S(=O)(=O)NCc2ccc(C(=O)N3CCCCCC3)cc2)c1 | 23µM* | i | u | -31% | -10% | -7%
Cc1ccc(NC(=O)c2ccc(CN3CC(=O)N4CCCCC4C3=O)cc2)cc1 (configuration not stated) | u | x | u | -1% | -1% | x
O=S(=O)(c1cc(Cl)ccc1Cl)N1CCC2(CC1)OCCO2 | -5% | i | -11% | -6% | -29% | -4%
CSCCC(c1nnnn1C1CCCCC1)N1CCN(C/C=C/c2ccccc2)CC1 (configuration not stated) | 21µM* | u | u | -8% | u | -29%
CCC1Sc2ccc(S(=O)(=O)CCC(=O)Nc3cccc(Br)c3)cc2NC1=O (configuration not stated) | 5% | i | -25% | -7% | u | -18%
SMILES | DT40 TDP1 no CPT | S2 tox | TDP1 cell CPT | HepG2 tox | TGFb SMAD3 inh | ATXN2 expr inh
Cc1cc(C)nc(N/C=C(\C#N)C(=O)c2cccc(CSc3ccccc3)c2)n1 | -6% | x | u | -5% | -2% | x
COc1ccc(S(=O)(=O)N(CCc2ccccc2)CC(=O)Nc2cccc(OC)c2)cc1 | 18µM* | u | u | -16% | -22% | -12%
O=C(CSC1CCCCC1)Nc1ccccc1Br | u | i | u | 6% | 16% | 23%
COc1ccc(Cn2c(SCc3ccc(C(=O)NCc4cccs4)cc3)nc3ccncc32)cc1 | u | u | 18µM* | -8% | u | -18%
COc1ccc(CC(=O)Nc2ccc(-c3cn4ccccc4n3)cc2)cc1 | u | i | 13µM* | -28% | 2% | 5%
COc1cccc(C(=O)CSc2nnc(-c3cc(OC)c(OC)c(OC)c3)o2)c1 | 21µM* | i | u | 1% | 11% | -13%
Cc1nc2ccc(NC(=O)CCS(=O)(=O)c3ccc(Cl)cc3)cc2s1 | 15µM* | i | 12µM* | -21% | u | -14%
CCOC(=O)Nc1ccc2c(c1)N(C(=O)OCCN(C)C)c1ccccc1CC2 | u | i | 18µM* | -23% | -6% | -18%
CN(Cc1ccccc1)C(=O)CN1CCN(S(=O)(=O)c2ccc(Cl)c(Cl)c2)CC1 | 18µM* | i | u | -23% | u | -8%
N#CC(c1ccc(Cl)cc1)c1ncc(C(F)(F)F)cc1Cl (configuration not stated) | -2% | i | -24% | 0% | 2% | -2%
CCCc1cc(NCCCO)n2c(nc3ccccc32)c1C#N | u | i | -1% | 1% | 28% | -12%
O=[N+]([O-])c1cc(-c2ccccc2)cc([N+](=O)[O-])c1O | 18µM* | i | u | -21% | u | -14%
CCC(C(=O)Nc1ccc(S(=O)(=O)N2CCN(C)CC2)cc1)c1ccccc1 (configuration not stated) | -1% | i | 0% | -17% | u | -23%
CCc1ccc(OCC(=O)NNCC(=O)Nc2ccc(OC)cc2)cc1 | u | i | -28% | -26% | 9% | 5%
CCOC(=O)C1(Cc2cccc(Cl)c2)CCCN(C(=O)c2cc(CC)on2)C1 (configuration not stated) | 16µM* | u | u | 24% | -11% | 21%
CCc1cccc(NC(=O)CCc2nc3cccnc3n2-c2ccccc2)c1 | u | i | u | -8% | 2% | -18%
Cc1c(C(=O)N2CCN(c3ccccn3)CC2)oc2c1C(=O)CC(C)(C)C2 | u | i | u | -15% | -12% | x
